Laboratory results from PubChem BioAssay AID1861 (The Scripps Research Institute Molecular Screening Center, 2009).
The whole screen tested about 290,000 compounds, of which about 3,100 (1.1%) were called active. Many of the other results were omitted from the sample, so actives are more common in it than they were. A number with no mark means an inactive call. No stated cut-off is given here; in the data, active means inhibition above about 16% (passing the limit was not always enough); inactive means the rest.

Molecular target: Neuropeptides B/W receptor type 1 (Homo sapiens) (UniProt P48145)
Sequence (P48145 whole entry, looked up): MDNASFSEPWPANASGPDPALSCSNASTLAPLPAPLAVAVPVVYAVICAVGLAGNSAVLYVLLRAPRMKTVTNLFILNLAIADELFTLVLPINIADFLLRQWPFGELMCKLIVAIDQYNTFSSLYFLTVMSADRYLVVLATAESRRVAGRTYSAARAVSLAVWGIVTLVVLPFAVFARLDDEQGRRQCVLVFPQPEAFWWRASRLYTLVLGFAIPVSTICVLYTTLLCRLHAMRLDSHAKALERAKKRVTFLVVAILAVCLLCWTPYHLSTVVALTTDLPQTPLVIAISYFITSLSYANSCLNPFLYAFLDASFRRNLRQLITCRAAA
Test: GPR7 receptor antagonists, primary screen, cell-based, fluorescence, single concentration (AID 1861);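 further: cells stimulated with the agonist NPW; 0% = agonist with vehicle and 100% = vehicle without agonist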
Details: GPR7-expressing cells, fluorescence antagonist assay; at 4.4 µM; hits give high values

**Q.** With `O=C(NCCCN1CCOCC1)c1cc(-c2ccccc2F)no1` as the compound, how does the inhibition read?
**A.** -6.4%

**Q.** Which inhibition does the source give for `COc1ccc(C(=O)NC2CC2)cc1OC1CCN(Cc2cnn(C)c2)CC1` here?
**A.** 0.96%

**Q.** With `OC(COc1ccc(Br)cc1)CN1CCCC1` (stereo unspecified) as the compound, how does the inhibition read?
**A.** -9.13%

**Q.** For `Cc1ccc(NC(=O)CN2CCC3(O)CCCCC3C2c2ccc3c(c2)OCO3)c(C)c1` (stereo unspecified), which inhibition is on record?
**A.** 21.5% (active)

**Q.** `CC(C)NC(=O)C(c1ccc(F)cc1)N(C(=O)CCC(=O)Nc1ccccn1)c1ccccc1F` (stereo unspecified) was tested. Which inhibition did it give?
**A.** -14.6%

**Q.** How did the inhibition turn out when `Cc1ccc(F)c(NC(=O)CCOc2ccccc2C)c1` was run?
**A.** -9.71%

**Q.** With `CC(=O)Nc1ccc(S(=O)(=O)NCC2CCC(C(=O)NCCc3ccccc3)CC2)cc1` (stereo unspecified) as the compound, how does the inhibition read?
**A.** -13.4%

**Q.** For `CCC1=Nc2cc(C(=O)NCCN3CCCC3)ccc2Sc2ccc(C)cc21`, which inhibition is on record?
**A.** -5.13%

**Q.** Which inhibition does the source give for `CS(=O)(=O)c1ccc(Cl)c(NC(=O)Nc2ccccc2)c1` here?
**A.** 4.03%

**Q.** For `O=S(=O)(Nc1ccc2[nH]ncc2c1)c1ccccc1Cl`, which inhibition is on record?
**A.** 6.14%

**Q.** For `CCOC(=O)CNC(=O)/C=C/c1c(Cl)cccc1Cl`, which inhibition is on record?
**A.** 10.2%

**Q.** `CCc1nc(Nc2ccc(NC(C)=O)cc2)c2oc3ccccc3c2n1` was tested. Which inhibition did it give?
**A.** -6.65%

**Q.** `O=C(NCc1nnc(SCC(=O)N2CCCCCC2)o1)c1ccc(F)cc1` was tested. Which inhibition did it give?
**A.** -18.2%

**Q.** How did the inhibition turn out when `COc1ccc(-c2nnc3n2CCCCC3)cc1` was run?
**A.** 1.65%

**Q.** `O=C(Nc1ccncc1)c1ccc(Cl)c([N+](=O)[O-])c1` was tested. Which inhibition did it give?
**A.** 1.68%

**Q.** How did the inhibition turn out when `Cc1cc(C)cc(N(CC(=O)NCCSCc2ccco2)S(C)(=O)=O)c1` was run?
**A.** -3.97%

**Q.** For `COc1ccccc1C(c1nnnn1C(C)(C)C)N1CCN(Cc2ccccc2)CC1` (stereo unspecified), which inhibition is on record?
**A.** 10.7%

**Q.** For `CCCC(=O)Nc1nc2ccc(NC(=O)c3cccnc3)cc2s1`, which inhibition is on record?
**A.** 3.59%

**Q.** With `O=C(NCCNc1ccccc1[N+](=O)[O-])c1ccccc1F` as the compound, how does the inhibition read?
**A.** 2.99%

**Q.** How did the inhibition turn out when `Cc1cc(NC(=O)CSc2nnc(Nc3ccccc3F)s2)no1` was run?
**A.** -3.75%

**Q.** With `Cc1ccc(S(=O)(=O)n2cnc3ccccc32)c(C)c1` as the compound, how does the inhibition read?
**A.** 35.5% (active)

**Q.** With `Cc1ccc(C)c(S(=O)(=O)n2cnc3ccccc32)c1` as the compound, how does the inhibition read?
**A.** 8%

**Q.** For `O=C(NC(Nc1nc2ccc([N+](=O)[O-])cc2s1)(C(F)(F)F)C(F)(F)F)c1ccccc1`, which inhibition is on record?
**A.** 27.1% (active)

**Q.** `O=C(CN1C(=O)/C(=C\c2ccc(C(F)(F)F)cc2)Sc2ccccc21)NCc1ccco1` was tested. Which inhibition did it give?
**A.** 5.13%

**Q.** `CCC(=O)c1ccc(N2CCN(C(=O)c3cc([N+](=O)[O-])ccc3F)CC2)c(F)c1` was tested. Which inhibition did it give?
**A.** 8.34%

**Q.** With `CCc1ccccc1N(CC(=O)NCCSCc1ccco1)S(C)(=O)=O` as the compound, how does the inhibition read?
**A.** -3.47%

**Q.** With `CN(C)/C=N/c1cc(=O)n(C)c(=O)n1CC1CC1` as the compound, how does the inhibition read?
**A.** -1.62%

**Q.** For `O=[N+]([O-])c1cccc(/C=N/Nc2ncc(Br)cn2)c1`, which inhibition is on record?
**A.** -6.1%

**Q.** How did the inhibition turn out when `CCN1CCN(c2ccc([N+](=O)[O-])cc2C(=O)c2ccc(Cl)cc2)CC1` was run?
**A.** 32.3% (active)

**Q.** For `CNS(=O)(=O)c1cccc(C(=O)NC2CCCc3ccccc32)c1` (stereo unspecified), which inhibition is on record?
**A.** -8.59%

**Q.** For `COc1ccccc1Oc1ccc(S(=O)(=O)Nc2cccnc2)cc1`, which inhibition is on record?
**A.** 27.5% (active)

**Q.** How did the inhibition turn out when `Cc1ccc(S(=O)(=O)N2CCC(C(=O)N[C@@H](C)C(=O)NCc3ccco3)CC2)cc1` was run?
**A.** 2.63%

**Q.** How did the inhibition turn out when `COc1cc(NC(=O)CN2C(=O)NC(C)(c3ccc(OC(F)F)cc3)C2=O)cc(OC)c1OC` (stereo unspecified) was run?
**A.** 25.8% (active)

**Q.** How did the inhibition turn out when `Cc1cccc(NC(=O)c2nc(S(=O)(=O)Cc3ccccc3)ncc2Cl)c1` was run?
**A.** 9.7%

**Q.** `CC1C=CCC2C(=O)N(c3cccc(C(=O)N4CCCCCC4)c3)C(=O)C12` (stereo unspecified) was tested. Which inhibition did it give?
**A.** 3.08%

**Q.** Which inhibition does the source give for `Cc1cc(S(=O)(=O)c2cc3ccc(O)c(C)c3oc2=O)ccc1F` here?
**A.** -15%

**Q.** `CS(=O)(=O)c1ccc(-c2nnn(CC(=O)Nc3ccc4c(c3)OCCO4)n2)cc1` was tested. Which inhibition did it give?
**A.** 11.6%

**Q.** With `Cc1cccc(C2C3=C(CCCC3=O)N=C3c4ccccc4C(=O)C32)c1` (stereo unspecified) as the compound, how does the inhibition read?
**A.** -14.3%

**Q.** `CCC(C(=O)Nc1ccc2c(c1)OCCO2)c1ccccc1` (stereo unspecified) was tested. Which inhibition did it give?
**A.** -8.4%

**Q.** Which inhibition does the source give for `COc1ccc(NC(=O)C2CCC(CNS(=O)(=O)c3csc(C(N)=O)c3)CC2)cc1OC` (stereo unspecified) here?
**A.** 24.1% (active)

**Q.** `CC(=O)N1CCCc2cc(S(=O)(=O)N3CCCC(C(=O)NCc4ccc(Cl)cc4)C3)ccc21` (stereo unspecified) was tested. Which inhibition did it give?
**A.** 0.31%
